Measurements published in PubChem BioAssay (NCI).
Compounds without any hit were thinned out: in the full panel of roughly 79,000, 15% have a hit. Values without a mark were called inactive. Calls of active or inactive are those of the source. No stated cut-off is given here; in the data, active means growth inhibition above about 70%; inactive means the rest.

Legend:
[1] = NCI Yeast Anticancer Drug Screen. Data for the rad50 strain (AID 155);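 further: 0% = growth of vehicle-only cultures of the same strain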; conditions: S. cerevisiae rad50 strain growth inhibition; at 50.0 µM; stronger effect = higher value
Method in brief: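 Compounds were tested on a yeast strain with an engineered DNA damage repair alteration; the reported value is growth inhibition normalised to vehicle treatment.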

[2] = NCI Yeast Anticancer Drug Screen. Data for the mec2-1 strain (AID 157); conditions: S. cerevisiae mec2-1 strain, at 50.0 µM, stronger effect = higher value
Method in brief: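 Readout is yeast growth inhibition, normalised to vehicle-treated controls, in the mec2-1 strain exposed to compound.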

[3] = NCI Yeast Anticancer Drug Screen. Data for the sgs1 mgt1 strain (AID 161);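 further: 0% = growth of cultures given vehicle only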; conditions: S. cerevisiae sgs1 mgt1 strain, at 50.0 µM, stronger effect = higher value
Method in brief: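 Yeast cells carrying a defined DNA-repair defect were exposed to test compounds. Growth inhibition was measured relative to vehicle-treated controls.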

[4] = NCI Yeast Anticancer Drug Screen. Data for the cln2 rad14 strain (AID 165);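 further: 0% = growth equal to vehicle treated cultures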; conditions: S. cerevisiae cln2 rad14 strain, at 50.0 µM, stronger effect = higher value
Method in brief: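 Relative to vehicle controls, growth inhibition of compound-treated cln2 rad14 yeast was recorded.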

[5] = NCI Yeast Anticancer Drug Screen. Data for the bub3 strain (AID 167); conditions: S. cerevisiae bub3 mutant strain, at 50.0 µM, stronger effect = higher value
Method in brief: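 Growth of a checkpoint-deficient yeast mutant is measured after compound exposure. Values represent inhibition relative to vehicle.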

[6] = NCI Yeast Anticancer Drug Screen. Data for the mlh1 rad18 strain (AID 175); conditions: S. cerevisiae mlh1 rad18 strain growth inhibition; at 50.0 µM; stronger effect = higher value
Method in brief: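 Test agents were incubated with a yeast strain of defined genotype (DNA damage repair defect). Inhibition of growth was derived by comparison with vehicle-exposed cultures.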

| SMILES | growth inhibition [1] | growth inhibition [2] [%] | growth inhibition [3] | growth inhibition [4] [%] | growth inhibition [5] | growth inhibition [6] [%] |
| --- | --- | --- | --- | --- | --- | --- |
| Ic1ccc(N=Cc2cccs2)cc1 | 5.1% | -1.85 | 21.6% | 6.8 | 10.8% | 21.8 |
| CC(C)(C)CC(C)(C)c1ccc(OCCOc2ccc([N+](=O)[O-])cc2N)cc1 | 56.5% | 11.1 | 41.6% | 4 | 4.9% | 26.1 |
| CSC1C(=O)Nc2ccccc21 (stereo not drawn) | -8.5% | -17.6 | 4.1% | -13.1 | -34.5% | -3 |
| COc1ncn(C2CC(OC(=O)c3ccc(C)cc3)C(COC(=O)c3ccc(C)cc3)O2)c(=O)n1 (stereo not drawn) | -8.3% | -9.1 | -14.7% | -22.4 | -0.6% | -3.05 |
| CN1CCN(CN2C(=O)C3C4C=CC(C3C2=O)C2C(=O)N(CN3CCN(C)CC3)C(=O)C42)CC1 (stereo not drawn) | 18.1% | 5.95 | 13.5% | -0.85 | 14.6% | 16.9 |
| NC(=O)c1ccccn1 | 20.7% | -5.45 | 15% | 18.3 | 0.75% | 28.4 |
| C=C(C)CCC[C@@H](C)C1CCC2(C)[C@@H]3CCC4C(C)(C)[C@@H](O)CC[C@@]45C[C@@]35CC[C@]12C (stereo partly drawn) | 31.1% | 0.45 | 25.4% | 0.5 | 18% | 23.1 |
| CC(CCOCC1CO1)OCC1CO1 (stereo not drawn) | 13.8% | -17.4 | 3.85% | 14.8 | -17.5% | 22.6 |
| CC(=O)Nc1ccc(/C=C/C(=O)c2sc(-c3cccnc3)nc2C)cc1 | 33.2% | 11.8 | 3.25% | 17.9 | 17.5% | 29.3 |
| O=C(c1cccs1)N(C(=S)N1CCN(c2ccccc2)CC1)c1ccccc1 | -2.7% | -11.1 | 4.55% | -7.8 | -30.4% | -4.3 |
| CC1=NC(C(=O)O)CC1C (stereo not drawn) | 1.15% | 4 | -5.35% | -7.7 | 1.45% | -1.3 |
| c1ccc(C(N=NC(c2ccccc2)c2ccccc2)c2ccccc2)cc1 | 4.4% | -10.3 | 3.75% | -18.3 | -21.8% | 16.8 |
| N=c1nc2ccc3ccccc3c2nn1-c1ccc([N+](=O)[O-])cc1 | 88% (active) | 16.4 | 13.8% | -5.4 | 18.6% | 27.2 |
| CO/N=C1\C(O)CC2C(C)(CCC3C2(C)CCC2(C)C4CC(C)(C)CCC4(C)CCC32C)C1C (stereo not drawn) | 1.9% | -3.8 | -18.5% | -14.1 | -1.45% | -5.85 |
| COC(=O)Cc1ccc2c(c1)Sc1ccc(CC(=O)OC)cc1N2C | -4.75% | -43.8 | -10.1% | -18.2 | 34.7% | -36.3 |
| CSc1nc(C)cc(=O)n1C1OC(COC(C)=O)C(OC(C)=O)C(OC(C)=O)C1OC(C)=O (stereo not drawn) | 20.6% | -13.6 | -7.35% | 16.6 | -30.6% | 32.5 |
| COC(=O)CNC(=O)C(Cc1ccc(OCc2ccccc2)cc1)NC(=O)OC(C)(C)C (stereo not drawn) | 6.65% | 11 | 23.1% | 2.25 | -10.6% | 26.6 |
| CCCCCCCCCCCCCCCCCC(=O)N/N=C/c1ccc(Cl)cc1 | -6.2% | -8.95 | -11.6% | -15.4 | -2.85% | -25.1 |
| C=C1[C@H](OCC(C)C)[C@@H](OC(=O)C(C)CC)[C@@H](O)C(C)(C)/C=C/[C@H](C)C(=O)[C@@]2(O)C[C@H](C)[C@H](O)[C@@H]2[C@H]1OC(=O)C(C)CC (stereo partly drawn) | 47% | 46.6 | 75.2% (active) | 69.3 | 73.7% (active) | 58.1 |

| SMILES | growth inhibition [1] | growth inhibition [2] [%] | growth inhibition [3] | growth inhibition [4] [%] | growth inhibition [5] | growth inhibition [6] [%] |
| --- | --- | --- | --- | --- | --- | --- |
| CCOc1ccc(C(C)(CC)c2cc3c(cc2OC)OCO3)cc1 (stereo not drawn) | -18.9% | -14.3 | -23.3% | 3.55 | -20.1% | 3.85 |
| CCCCCCCC/C=C/CCCCCCCC(=O)OCC(C)(C)N1C(=O)CCC1=O | -11.2% | -20.4 | -12.6% | -11.2 | -3.45% | -7.3 |
| N#C/C(=C1\N=C(c2ccccc2O)Oc2ccccc21)c1ccc([N+](=O)[O-])cc1 | 6.85% | -11.9 | 13.1% | -0.7 | 4.35% | -13.6 |
| CC(C)CC(CC(C)C)OB(OC(CC(C)C)CC(C)C)OC(CC(C)C)CC(C)C | -27.8% | -15.3 | -14.6% | 10.9 | -0.3% | -7.8 |
| CC(C)(C)c1ccc(C(C)(C)C)c(=O)[nH]1 | -32.1% | -19.1 | -12.3% | -41.5 | -6.1% | 5.65 |
| N#C/C(=C\c1ccc(Cl)cc1)C(=O)N/N=C/c1ccc(Cl)cc1 | 24.6% | 27.1 | 33% | 1.35 | 5.75% | 27.9 |
| COc1cccc2c1OC(=O)NC2O (stereo not drawn) | -8.35% | -4.3 | -17.9% | -13.5 | -20.4% | 4.3 |
| CCCCCCCCCCCCC#N | -20.8% | -16.1 | -1.15% | -32.9 | -5.2% | 7.85 |
| C=C[C+](CCCC)C(=O)[O-] | -20.2% | -24.1 | -11.1% | -19.8 | -12.8% | -34.9 |
| CSCCC(N)=O | -10.2% | -6.95 | 9.8% | 0.05 | -16.8% | 2.9 |
| Cc1cccc(N=Nc2c(C)nc(N)nc2C)c1C | 4.35% | 6.55 | 2.1% | -37.6 | -13.6% | 6.75 |
| CCCCCCCCCCCCCCCCCCNC(=O)Nc1ccccc1 | 3.1% | 7.05 | -2.75% | -7.65 | -4.05% | 15.3 |
| O=[N+]([O-])c1ccc(C2NC(c3ccccc3)c3c(ccc4ccccc34)O2)cc1 (stereo not drawn) | 41% | 2.75 | 23.8% | -1.35 | -0.25% | 4.3 |
| CN(C)CCCNc1ccc2ncn3c4ccccc4c(=O)c1c23 | -2.15% | 6.2 | -3.35% | 20.9 | 1.5% | 22.4 |
| OC1CCCC1c1ccccc1 (stereo not drawn) | 6.4% | -24.4 | -11.9% | -7.55 | -3.7% | 4.45 |
| Nc1ccc(S(=O)(=O)n2c(=O)oc3cc(Cl)ccc32)cc1 | 0.75% | 5.75 | 8.9% | -6.7 | 14.1% | 19.8 |
| COC1C(CO)OC(n2c3c(Cl)cccc3c3c4c(c5c6cccc(Cl)c6[nH]c5c32)C(=O)NC4=O)C(O)C1O (stereo not drawn) | 16.8% | 8.45 | -1.4% | 20.4 | 7.4% | -21.1 |
| CC(C)(C)C([O-])=C1C(=O)c2ccccc2C1=O.CC(C)(C)C([O-])=C1C(=O)c2ccccc2C1=O.CC[O-].CC[O-].[Ti+4] | 20.1% | 47.1 | 57.4% | 47.3 | 59.2% | 46.2 |
| COc1ccccc1NC(=O)N(Cc1ccccc1)C(C)(C)C | 12.2% | 9.35 | 30.4% | -10.2 | 19.3% | 33.2 |
